Screening results as filed in PubChem.
PostGolgi ctrl – growth of the yeast control strain, post-Golgi counter-screen. hit rate 5% among 98,000. AID 738. inhibition, % at 10 µM. efflux-deficient yeast background strain, growth absorbance A615, 16 h
CYP2C9 activ – CYP2C9 (human) activation | activation factor at 5 µM | P11712 | hit rate 1.4% among 96,000 | recombinant CYP2C9, luciferin-H conversion, luminescence; stronger effect = higher value; factor 1 = untreated enzyme, 0 = blocked;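 active = activation factor of 2 or more for CYP2C9 at a 5 µM dose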
CYP2C19 inhib – blocks human cytochrome P450 2C19; P33261; AID 778; hit rate 21% among 96,000; inhibition, % at 5 µM; CYP2C19 Supersomes, luciferin-H EGE luminescence, 30 min;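 active = CYP2C19 inhibition above a set limit at 5 µM in the primary screen, cut at about 50% in these data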
Target sequence (P33261 whole entry, looked up): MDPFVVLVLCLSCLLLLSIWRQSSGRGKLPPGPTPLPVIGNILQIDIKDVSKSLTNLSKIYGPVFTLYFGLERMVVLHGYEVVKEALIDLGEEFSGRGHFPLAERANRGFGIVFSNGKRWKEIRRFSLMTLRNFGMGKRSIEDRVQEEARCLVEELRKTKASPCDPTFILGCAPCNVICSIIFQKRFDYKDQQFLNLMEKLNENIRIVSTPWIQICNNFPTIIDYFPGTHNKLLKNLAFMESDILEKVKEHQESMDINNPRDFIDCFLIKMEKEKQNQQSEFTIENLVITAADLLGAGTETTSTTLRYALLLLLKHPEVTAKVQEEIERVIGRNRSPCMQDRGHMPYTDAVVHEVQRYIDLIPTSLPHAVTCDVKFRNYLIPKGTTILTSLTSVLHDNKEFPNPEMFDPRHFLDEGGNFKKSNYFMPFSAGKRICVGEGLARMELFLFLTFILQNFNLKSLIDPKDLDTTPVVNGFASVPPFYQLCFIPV
CYP2C19 activ – cytochrome P450 2C19 (human) activation; P33261; recombinant CYP2C19, luciferin-H EGE luminescence; stronger effect = higher value; 0 = fully inhibited enzyme, 1 = untreated enzyme; activation factor at 5 µM; 96,000 tested, under 10 active; AID 1025;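 active = activation factor of at least 2 at 5 µM in the primary screen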
PostGolgi yeast – growth inhibition of a yeast mutant, post-Golgi transport screen | hit rate 0.9% among 98,000 | inhibition, % at 10 µM | post-Golgi transport phenotypic cell assay;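 note: yeast cells grown in 1536-well plates; yeast grown about 18 h at 30C before absorbance read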
CYP2C9 inhib – blocks human cytochrome P450 2C9; AID 777; inhibition, % at 5 µM; hit rate 20% among 96,000; CYP2C9 Supersomes, luciferin-H conversion, luminescence; P11712;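 active = blocking of liver enzyme CYP2C9 beyond about 50% at 5 µM, limit read from the data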
Numbers stand for hits; - = inactive; . = no result given. Rows were chosen to be rich in hits. Some 32% of all compounds tested hit in one or more screens of this group. Cut-off read from the data, not from the text of the source, unless noted: active = inhibition above about 30%; inactive = the rest.

SMILES	PostGolgi ctrl	CYP2C9 activ	CYP2C19 inhib	CYP2C19 activ	PostGolgi yeast	CYP2C9 inhib
Cc1ccc(C)c(-c2nnc(OCC(=O)Nc3cc(C)on3)c3ccccc23)c1	-	-	76	-	-	95
COc1ccc(C)cc1S(=O)(=O)N(CC(=O)O)c1ccc(F)cc1	-	-	-	-	-	-
Cc1nc(N2CCOCC2)c(C#N)c2c1COC(C)(C)C2	-	.	.	.	-	.
CC1(C)CC(=O)C2=C(C1)N(Cc1ccco1)C(=O)C2(NC(=O)c1ccc(Cl)cc1Cl)C(F)(F)F (stereo not given)	-	-	82.9	-	-	-
Brc1ccc(OCc2nc(-c3ccccn3)n[nH]2)cc1	-	-	71	-	-	62
COc1ccc(C(=O)NCc2ccccc2)cc1S(=O)(=O)N1CCCc2ccccc21	-	-	-	-	-	55
COc1ccc(C)cc1NC(=O)c1ccc2c(c1)OCO2	-	-	86	-	-	-
Nc1nc(CSc2n[nH]c(-c3ccccc3)n2)nc(Nc2ccccc2)n1	-	-	-	-	-	-
O=C(c1ccc(C#CC2(O)CCCCC2)cc1)N1CCN(Cc2ccccc2)CC1	30	-	-	-	-	-
CCOC(=O)CCNC(=O)CNC(=O)OCc1ccccc1	-	-	-	-	-	-
O=C(COC(=O)c1ccc(Sc2ccccc2)c([N+](=O)[O-])c1)NC1CCCc2ccccc21 (stereo not given)	-	-	-	-	-	88
CCOC(=O)c1sc(C)c2c1NC1(CCCCC1)NC2=O	-	-	-	-	-	-
O=C(NCC1(N2CCOCC2)CCCCC1)c1ccc(Cl)c(S(=O)(=O)NCc2ccco2)c1	-	-	53.1	-	-	71.4
COc1ccc(N(CC(=O)Nc2cc(OC)ccc2OC)S(C)(=O)=O)cc1	-	.	.	.	-	.
CNC(=O)c1sc(-c2ccc(Cl)cc2)nc1C	-	-	-	-	-	-
O=C(Cn1cccc1)NC1CCCCCC1	-	-	-	-	-	-
Cc1cccc(OCCC(=O)NCC(c2ccco2)N2CCCCC2)c1 (stereo not given)	-	-	-	-	-	-
O=C(OC(C(=O)NCc1ccc2c(c1)OCO2)c1ccc(Cl)cc1)c1ccco1 (stereo not given)	-	-	85	-	-	98
Nc1ccc(Oc2ccc3nc(-c4ccccc4)c(-c4ccc([N+](=O)[O-])cc4)nc3c2)cc1	-	-	-	-	37	56
CCn1c(Cc2ccc(OC)cc2)nnc1SCC(=O)Nc1nc2ccccc2s1	-	-	-	-	-	-
CC1=CC(C)(C)N(C(=O)CSc2nnc(C)s2)c2ccc(C)cc21	-	-	-	-	-	-
CCCCC(=O)N(c1ccc(OCC)cc1)C1C=CS(=O)(=O)C1 (stereo not given)	-	-	-	-	-	-
CCOC(=O)c1ccc(C(=O)OCC)nc1	-	-	-	-	-	-
CCCCn1nc2cc(C(=O)NCC34CC5CC(CC(C5)C3)C4)ccc2c1OC	-	-	-	-	-	-
CCN1CCN(C(=O)C2CCN(S(=O)(=O)c3cccc4cccnc34)CC2)CC1	-	-	-	-	-	-
SMILES	PostGolgi ctrl	CYP2C9 activ	CYP2C19 inhib	CYP2C19 activ	PostGolgi yeast	CYP2C9 inhib
CS/C(=N\S(=O)(=O)c1ccc(Cl)cc1)c1ccccc1	-	-	96	-	-	89
CN(Cc1cc2ccccc2[nH]c1=O)S(=O)(=O)c1ccccc1	-	-	79	-	-	-
CC(=O)c1sc(Nc2nc(C)cc(C)n2)nc1C	-	-	-	-	-	73
Cn1cnnc1SCc1ccc(C#N)cc1Cl	-	-	-	-	-	-
COC(=O)c1c(-c2cccs2)csc1NC(=O)CN1CCOCC1	-	-	94	-	-	96
CC(NC(=O)C1CCCN(S(=O)(=O)c2cccc3nonc23)C1)c1ccccc1 (stereo not given)	-	-	-	-	-	53.4
O=C1CCCN1c1ccc(S(=O)(=O)Oc2cccc(Cl)c2)cc1[N+](=O)[O-]	-	-	66	-	-	-
O=C(O)CCC(=O)N1CCc2cc(S(=O)(=O)N3CC=C(c4ccccc4)CC3)ccc21	-	-	-	-	-	-
COCCNS(=O)(=O)c1ccc2c(c1)n(C)c(=O)n2C	-	-	-	-	-	-
O=C(c1ccc(CN2CCOCC2)cc1)N1CCN(Cc2ccccc2)CC1	-	-	-	-	-	-
Cc1csc(=N)n1-c1ccc(Cl)cc1	-	-	-	-	-	-
COCCNC(=S)N/N=C(\C)c1ccc(-n2ccnc2)cc1	-	-	99	-	-	100
N#Cc1c(-n2cccc2)cccc1-n1cccc1	-	3.7	62.2	-	-	-
Cc1ccc(CNC(=O)C(NS(=O)(=O)c2cccs2)C(C)C)cc1 (stereo not given)	-	-	85	-	-	52
CCOC(=O)c1c(C)c(C(=O)Nc2cc(OC)ccc2OC)c(C)n1CC	-	-	61	-	-	-
Cc1ccc(CN(c2ccc(C(=O)N3CCc4ccccc4C3)cc2)S(C)(=O)=O)cc1	-	-	-	-	-	84
Cc1ccc(S(=O)(=O)NC(CC(=O)O)c2ccccc2)cc1 (stereo not given)	-	-	-	-	-	-
CCOP(=O)(c1ccccc1)C1(O)CCCCC1 (stereo not given)	-	-	-	-	-	-
CCN(CC(=O)Nc1ccc2c(c1)OCCO2)c1nc(-c2cccnc2)nc2ccccc12	-	-	65.8	-	-	56.4
CCc1nnc(NC(=O)Cn2nnc(-c3ccccc3F)n2)s1	-	-	-	-	-	66
COC(=O)C(NS(C)(=O)=O)(c1c(C)[nH]c2ccccc12)C(F)(F)F (stereo not given)	-	-	64	-	-	-
Cc1ccc(Nc2nc(N)nc(CSc3nc(C)cc(C)n3)n2)cc1	-	-	-	-	-	-
CCOc1ccccc1C1CC(=O)NC(SCC(=O)Nc2nccs2)=C1C#N (stereo not given)	-	-	60	-	-	67
Oc1c(C(c2ccco2)N2CCN(C(c3ccccc3)c3ccccc3)CC2)sc2ncnn12 (stereo not given)	-	-	95	-	-	94
COc1ccc(OC)c(-c2nc3c(C)n[nH]c(=O)c3[nH]2)c1	-	-	-	-	-	-
SMILES	PostGolgi ctrl	CYP2C9 activ	CYP2C19 inhib	CYP2C19 activ	PostGolgi yeast	CYP2C9 inhib
COc1cc(NS(=O)(=O)c2ccc(F)cc2)c(C(=O)O)cc1OC	-	-	-	-	-	56
CCCCCNC(=O)c1ccc2c(=O)[nH]c3c(C(=O)NCC4CCCO4)sc(=S)n3c2c1 (stereo not given)	-	-	-	-	-	94.9
CC(C)(C)NC(=O)CSc1n[nH]c(=O)n1-c1ccccc1	-	-	-	-	-	-
CC(C)(C)C(=O)NC(Nc1cccc2cccnc12)C(Cl)(Cl)Cl (stereo not given)	-	-	53.7	-	-	54.1
CC1=C(C#N)CCC(=O)N1Cc1ccc(C)cc1	-	-	60.8	-	-	-
COc1cccc(-c2nc(-c3ccccn3)no2)c1	-	-	75.2	-	-	-
COc1ccc(CCNC(=O)CSc2nc(N)c3c(C)c(C)oc3n2)cc1OC	-	-	62	-	-	-
Fc1cc(Br)ccc1NC(=S)NCCc1ccccc1	-	-	76	-	-	-
CSc1nc(C)cc(OCC#N)n1	-	-	-	-	-	-
